# Source: PubChem BioAssay (NCATS)
# Results filed as inconclusive are left out. A call without a number means that no potency is given here. Active and inactive are the calls of the source. Calls come from the whole dose curve; as a rule, active = well fitted inhibition curve with a large enough effect; inconclusive = small, poorly fitted or top-dose-only effect; inactive = flat fitted curve, though single readings scatter.
# Experiment: P-glycoprotein substrates identified in KB-8-5-11 adenocarcinoma cell line, qHTS therapeutic library screen (AID 1346987); note: nearly all actives have a fitted effect of over 65% in size
# Conditions: KB-8-5-11 (P-gp overexpressing) viability, CellTiter-Glo, 72 h; series mostly up to 44.5 µM
# Text: The ATP-binding cassette transporters P-glycoprotein (P-gp) is known to limit brain penetration of many chemotherapy drugs. […] As such, we developed a high-throughput screen (HTS) to identify substrates of P-gp from a series of chemical libraries including the National Center for Advancing Translational Sciences Pharmaceutical Collection NPC, 2,816 compounds), testing a total of 10,804 compounds, most of which have known mechanisms of action. We used the CellTiter-Glo viability assay to test library compounds against the parental KB-3-1 human cervical adenocarcinoma cell line and the colchicine-selected sub-line KB-8-5-11 that over-expresses P-gp. KB-8-5-11 cells were also tested in the presence of a P-gp inhibitor (tariquidar) to assess reversability of transporter-mediated resistance. Of the tested compounds, a total of 90 P-gp substrates were identified including 55 newly identified P-gp substrates. Substrates were confirmed using an orthogonal killing assay against HEK-293 cells transfected with P-gp. As exemplars, we confirmed that […] (cyclin-dependent kinase inhibitor); AT9283, (Janus kinase 2/3 inhibitor); ispinesib (kinesin spindle protein inhibitor); gedatolisib (PKI-587, phosphoinositide 3-kinase/mammalian target of rampamycin inhibitor); GSK-690693 (AKT inhibitor); and KW-2478 (heat shock protein 90 inhibitor) were substrates , and direct ATPase stimulation was assessed. ABCG2 was also found to confer high levels of resistance to AT9283, GSK-690693 and gedatolisib, while ispinesib, AT7519 and KW-2478 were weaker substrates.
# The HeLa derivative cell line, KB-3-1, and its colchicine-selected, P-gp-overexpressing subline, KB-8-5-11 were maintained in DMEM with 10% FCS and Pen/Strep with glutamine at 37 degree C in 5% CO2. For KB-8-5-11 cells, colchicine was added to the medium at a concentration of 100 ng/mL. HEK-293 cells transfected with empty vector (pcDNA) or vector containing human ABCB1 (MDR-19) or ABCG2 (R-5) have been described previously (Robey, Lin, Qiu, Chan & Bates, 2011) and were maintained in EMEM supplemented with 10% FCS, Pen/Strep and glutamine with 2 mg/ml G418 to select for the expression of the transporter. Cultures were confirmed to be free of mycoplasma infection using the MycoAlert Mycoplasma Detection Kit (Lonza, Walkersville, MD). For the screen, assay medium was identical to culture medium except for KB-8-5-11 where colchicine was excluded from the medium.
# All cell lines were plated into 1536-well plates at 500 cells/well in 5 uL media. Compounds were then pinned in dose-response using a 1536-head pin tool (Kalypsis, San Diego, CA) and plates were incubated at 37 degree C in 5% CO2 for an additional 72 h. CellTiter-Glo reagent (Promega) was dispensed into the wells, incubated for 5 min and luminescence was read on a ViewLux instrument (Perkin-Elmer). Cytotoxic compounds were defined as those that yielded a curve class of -1.1, -1.2, -2.1, -2.2, -2.3, or -2.4, a maximum response of >50% and an AC50 of < 10 uM. Cherry-picked hits from screening analysis were tested with both the KB pair of cell lines, and the pcDNA (empty vector control) and MDR-19 (P-gp overexpressing) pair were tested, in the absence and presence of tariquidar.
# Potency is the fitted concentration of half-maximal effect.
Structure (SMILES),Potency,"activity change, negative = cytotoxicity"
CN1CCc2cc3c(cc2C1C1OC(=O)c2c1ccc1c2OCO1)OCO3 (stereo not given),inactive,–
C=C1[C@@H](O)[C@]2(O)OC[C@]34C2[C@]2(C)C(C[C@H]3OC(=O)[C@H](O)[C@@]14O)C(C)=CC(=O)[C@H]2O (stereo not given in full),inactive,–
C=CCC1([C@@H](C)CCC)C(=O)NC(=O)NC1=O,inactive,–
Nc1ncnc2c1ncn2[C@@H]1O[C@@H]2COP(O)(=S)O[C@H]2[C@H]1O (stereo not given in full),–,2.93% [at 9.29 µM] (inactive)
CCCCCn1cc(C(=O)C2C(C)(C)C2(C)C)c2ccccc21,inactive,–
CC(=O)[C@@]1(O)CC[C@H]2[C@@H]3CCC4=CC(=O)CC[C@]4(C)C3(F)[C@@H](O)C[C@@]21C (stereo not given in full),inactive,–
CC(O)(c1ccccc1)C(Cc1ccc(Cl)cc1)n1cncn1 (stereo not given),inactive,–
CC(=O)NCCCOc1ccc(C(=O)N2CCC(N3C(=O)CCc4ccccc43)CC2)cc1,inactive,–
CS[C@]1(CO)C(=O)N2[C@H]3C(=CC=C[C@@H]3O)C[C@@]2(SC)C(=O)N1C,inactive,–
COCC1OC(=O)c2coc3c2C1(C)C1=C(C3=O)C2CCC(=O)C2(C)CC1OC(C)=O (stereo not given),6510 nM (active),–
CC(C)(O)/C=C/C(=O)[C@](C)(O)[C@H]1[C@H](O)C[C@@]2(C)[C@@H]3CC=C4[C@@H](C[C@H](O)C(=O)C4(C)C)[C@]3(C)C(=O)C[C@]12C,448 nM (active),–
O=C(OC[C@H]1O[C@@H](Oc2ccc(O)cc2CO)[C@H](O)[C@@H](O)[C@@H]1O)c1ccccc1,inactive,–
O=P1(N(CCCl)CCCl)NC(OO)CCO1 (stereo not given),inactive,–
C/C=C1/CN2CC[C@]34C(=Nc5ccccc53)[C@@H]2C[C@@H]1[C@H]4C(=O)OC,inactive,–
COC(=O)C1=COC(C)C2CN3CCC4(C(=O)Nc5ccccc54)C3CC12 (stereo not given),inactive,–
CCOC(=O)c1ccc(-c2ccc(OC(=O)N(C)Cc3cccc(-c4ccncc4)c3)cc2)cc1,inactive,–
C=CCN1CCC2(C)c3cc(O)ccc3C[C@H]1[C@H]2C,inactive,–
O=C(NCCN1CCC2(CC1)C(=O)NCN2c1cccc(F)c1)c1ccc(F)c(F)c1,16400 nM (active),–
C#C[C@]1(OC(=O)CCCCCC)CC[C@H]2[C@@H]3CCC4=CC(=O)CC[C@@H]4[C@H]3CC[C@@]21C,20600 nM (active),–
CCCCCn1cc(C(=O)Oc2cccc3cccnc23)c2ccccc21,inactive,–

Structure (SMILES),Potency,"activity change, negative = cytotoxicity"
CCN(CC)/[N+]([O-])=N/O,inactive,–
CC1=CC2/C=C(\C)CCCC(O)/C=C/C(=O)OC23C(=O)NC(CC(C)C)C3C1C (stereo not given),inactive,–
C[C@H]1C/C=C/[C@H]2[C@@H]3O[C@]3(C)[C@@H](C)[C@H]3[C@H](Cc4ccccc4)NC(=O)[C@]32OC(=O)O/C=C/[C@@](C)(O)C1=O,2240 nM (active),–
COC(=O)[C@H]1[C@@H](OC(=O)c2ccccc2)C[C@@H]2CC[C@H]1N2C,inactive,–
COC1CC(O[C@H]2CC[C@@]3(C)C(CCC4C3CC[C@]3(C)[C@@H](C5=CC(=O)OC5)CC[C@]43O)C2)OC(C)C1O (stereo not given in full),100 nM (active),–
COc1cc([C@@H]2c3cc4c(cc3[C@@H](O)[C@H]3COC(=O)[C@H]23)OCO4)cc(OC)c1O,651 nM (active),–
CN[C@@H]1C[C@H]2O[C@@](C)([C@@H]1OC)n1c3ccccc3c3c4c(c5c6ccccc6n2c5c31)C(=O)NC4,58 nM (active),–
C=C1[C@@]23C(=O)O[C@H](C)[C@]24O[C@@]2(C(=C)[C@]5(C=CC(=O)OC5(C)C)CC[C@]32C)[C@H](O)[C@@]1(C)OC4=O,inactive,–
C1=C(c2cnc[nH]2)c2ccsc2CC1,inactive,–
C[C@@H]1CCC/C=C/[C@H]2C[C@@H](O)C[C@@H]2[C@@H](O)/C=C/C(=O)O1,164 nM (active),–
CN1CCC2=C(C1)c1ccccc1Cc1ccccc12,inactive,–
CC(C)[C@H](NC(=O)c1nn(Cc2ccc(F)cc2)c2ccccc12)C(N)=O,inactive,–
CN(C)CCO,inactive,–
C=C1C(=O)O[C@@H]2[C@H]3C(=C)[C@@H](O)C[C@H]3C(=C)C[C@@H](O)[C@@H]12,inactive,–
C[C@]12CC[C@H](O)CC1=CC[C@@H]1C2CC[C@]2(C)[C@@H](C3=CC(=O)OC3)CC[C@]12O (stereo not given in full),10100 nM (active),–
C[N+](C)(C)CC(=O)[O-],inactive,–
CNC(C)Cc1ccccc1 (stereo not given),inactive,–
CC1Oc2cc3c(-c4c(O)cc(O)c5c(O)c6c(cc45)OC(C)C(C)C6=O)c(O)cc(O)c3c(O)c2C(=O)C1C (stereo not given),8200 nM (active),–
C[C@@H]1C[C@@H](O)[C@]2(O)O[C@@H]3C[C@@]4(C=O)C(CC[C@@H]5C4CC[C@]4(C)[C@@H](C6=CC(=O)OC6)CC[C@]54O)C[C@H]3O[C@@H]2O1 (stereo not given in full),63.2 nM (active),–
CC(=O)O[C@@H]1[C@@H](O)[C@H]2O[C@@H]3C=C(C)[C@@H](O)C[C@]3(CO)[C@]1(C)[C@]21CO1,904 nM (active),–
